System: Vero E6 infected with SARS-CoV-2
Assay: inhibition of SARS-CoV-2 cytopathic effect; higher = more antiviral protection, active = above 15
Details: 48 h

Measured: inhibition of SARS-CoV-2 cytopathic effect

O=c1ncn2nc(Sc3ccc(F)cc3F)ccc2c1-c1c(Cl)cccc1Cl
inactive: 1 nM 1.28% | 8.33 nM -0.16% | 100 nM -1.32% | 833.33 nM 1.03% | 10000 nM 1.38%

CCOC(=O)[C@H](CCc1ccccc1)N[C@@H](C)C(=O)N1Cc2ccccc2C[C@H]1C(=O)O [quinapril]
inactive: 1 nM 1.54% | 8.33 nM 1.58% | 100 nM 0.68% | 833.33 nM 2.09% | 10000 nM 4.29%

CC(=O)[C@@]1(O)CC[C@H]2[C@@H]3C[C@H](C)C4=CC(=O)C=C[C@]4(C)[C@@]3(F)[C@@H](O)C[C@@]21C [fluorometholone]
inactive: 1 nM 0.01% | 8.33 nM 0.61% | 100 nM 0.19% | 833.33 nM -0.97% | 10000 nM 1.57%

CC(c1cc2ccccc2s1)N(O)C(N)=O (stereo not given) [zileuton]
inactive: 1 nM -2.05% | 8.33 nM -0.81% | 100 nM 1.43% | 833.33 nM -1.9% | 10000 nM -1.8%

CC1(C)CCC[C@]2(C)[C@H]3CC(=O)O[C@]3(C)CC[C@@H]12 [Sclareolide (Norambreinolide)]
inactive: 1 nM -2.36% | 8.33 nM 3.53% | 100 nM 6.06% | 833.33 nM 2.01% | 10000 nM 1.5%

COc1ccc(-c2cc(C(F)F)nn2-c2ccc(S(N)(=O)=O)cc2)cc1F [deracoxib]
inactive: 1 nM 2.3% | 8.33 nM -0.35% | 100 nM 3.5% | 833.33 nM 2.29% | 10000 nM 2.18%

COc1ccc(C2CNC(=O)NC2)cc1O[C@H]1C[C@@H]2CC[C@H]1C2 [atizoram]
inactive: 1 nM -0.64% | 8.33 nM 1.37% | 100 nM -0.71% | 833.33 nM -0.02% | 10000 nM -1.24%

CCN(CC)C(=O)N[C@H]1C[C@@H]2c3cccc4[nH]cc(c34)C[C@H]2N(C)C1 [terguride]
inactive: 1 nM -0.35% | 8.33 nM -0.23% | 100 nM -0.57% | 833.33 nM -2.15% | 10000 nM -0.04%

COc1cc(SC)ccc1C(=O)N1CCC(Cc2ccccc2)CC1
inactive: 1 nM 4.96% | 8.33 nM 7.9% | 100 nM 8.76% | 833.33 nM 9.01% | 10000 nM 7.35%

O=C1[O][SbH]23[O]C(=O)C([O]2)C2[O][SbH]4([O]C(=O)C([O]4)C1[O]3)[O]C2=O [antimonyl]
inactive: 1 nM 0.49% | 8.33 nM 0.38% | 100 nM -2.02% | 833.33 nM 0.19% | 10000 nM -10.4%

NS(=O)(=O)c1ccc(NC(=O)Nc2ccc(F)cc2)cc1
inactive: 1 nM 1% | 8.33 nM -1.24% | 100 nM 0.78% | 833.33 nM -1.65% | 10000 nM -0.78%

N[C@@H](Cc1cc(CP(=O)(O)O)cc(-c2ccccc2Cl)c1)C(=O)O
inactive: 1 nM 8.76% | 8.33 nM 0.31% | 100 nM 1.79% | 833.33 nM 1.85% | 10000 nM 1.74%

CCCCc1nc(Cl)c(C(=O)O)n1Cc1ccc(-c2ccccc2-c2nn[nH]n2)cc1 [carboxylosartan]
inactive: 1 nM 1.07% | 8.33 nM 1.82% | 100 nM 1.92% | 833.33 nM 0.51% | 10000 nM 0.68%

CCc1cc(O)c(Oc2ccc(C(N)=O)cc2F)cc1F
inactive: 1 nM 0.22% | 8.33 nM -0.22% | 100 nM 0.21% | 833.33 nM -0.53% | 10000 nM -0.97%

CCOC1O[C@H]([C@@H](COCc2ccccc2)OCc2ccccc2)[C@H](OCc2ccccc2)[C@H]1O (stereo not given in full) [tribenoside]
inactive: 1 nM -7.21% | 8.33 nM -1.54% | 100 nM -0.86% | 833.33 nM 0.08% | 10000 nM 1.9%

CCNCC(O)c1cccc(O)c1 (stereo not given) [etilefrine]
inactive: 1 nM -0.51% | 8.33 nM 2.79% | 100 nM -0.96% | 833.33 nM -0.19% | 10000 nM 1.89%

Cc1nc2ccc(NC(=O)Nc3ccnc4cccnc34)cc2o1
inactive: 1 nM 0.35% | 8.33 nM 0.06% | 100 nM 2.76% | 833.33 nM -0.56% | 10000 nM -0.97%

CC1CNc2c(cccc2S(=O)(=O)N[C@@H](CCCNC(=N)N)C(=O)N2CC[C@@H](C)C[C@@H]2C(=O)O)C1 (mixture of isomers) [argatroban]
inactive: 1 nM -2.89% | 8.33 nM 2.45% | 100 nM 0.37% | 833.33 nM 0.05% | 10000 nM -0.11%

O=C(O)COC(=O)Cc1ccccc1Nc1c(Cl)cccc1Cl [aceclofenac]
inactive: 1 nM 0.39% | 8.33 nM 0.9% | 100 nM 0.17% | 833.33 nM -0.85% | 10000 nM 0.58%

FC(F)OC(F)(F)C(F)Cl (stereo not given) [enflurane]
inactive: 1 nM 1.24% | 8.33 nM 0.43% | 100 nM 1.56% | 833.33 nM -3.51% | 10000 nM -3.14%

CO[C@@H](C(=O)N1Cc2[nH]nc(NC(=O)c3ccc(N4CCN(C)CC4)cc3)c2C1)c1ccccc1 [danusertib]
inactive: 1 nM 2.82% | 8.33 nM 2.41% | 100 nM -1.12% | 833.33 nM -0.08% | 10000 nM -3.74%

Cc1cc2c(C(C)C)c(O)c(O)c(C=O)c2c(O)c1-c1c(C)cc2c(C(C)C)c(O)c(O)c(C=O)c2c1O [gossypol]
inactive: 1 nM -0.82% | 8.33 nM -3.04% | 100 nM -0.64% | 833.33 nM -2.5% | 10000 nM -6.17%

NCCNC(=O)c1ccc(Cl)cn1 [lazabemide]
inactive: 1 nM 1.32% | 8.33 nM -0.18% | 100 nM -0.23% | 833.33 nM -0.24% | 10000 nM 3.29%

CC(C)Nc1cc(-c2c[nH]c(C(=O)N[C@H](CO)c3cccc(Cl)c3)c2)c(Cl)cn1
inactive: 1 nM -2.18% | 8.33 nM 0.33% | 100 nM -2.23% | 833.33 nM -5.21% | 10000 nM -6.01%

NC1CCN(c2c(F)cc3c(=O)c(C(=O)O)cn(C4CC4)c3c2Cl)C1 (stereo not given) [clinafloxacin]
inactive: 1 nM 2.47% | 8.33 nM 0.61% | 100 nM -1% | 833.33 nM -0.8% | 10000 nM 0.5%

CC(C)n1cnc2c(C(=O)N[C@H]3CN4CCC3CC4)cc(Cl)cc21
inactive: 1 nM -1.27% | 8.33 nM -1.37% | 100 nM -1.13% | 833.33 nM 1.32% | 10000 nM -4.61%

CNc1ncc2cc(-c3cc(NC(=O)NCCC(C)(C)C)c(F)cc3C)c(C)nc2n1
inactive: 1 nM 0.87% | 8.33 nM 1.85% | 100 nM 5.54% | 833.33 nM -4.43% | 10000 nM -8.15%

CN1CCN(Cc2ccc(Nc3ncc(Cl)c(Nc4ccccc4S(=O)(=O)N(C)C)n3)cc2)CC1
inactive: 1 nM 1.64% | 8.33 nM 0.81% | 100 nM 2.68% | 833.33 nM -8.19% | 10000 nM -10.2%

N#Cc1cnc2c(Cl)cc(NCc3cn(CCN4CCCCCC4)nn3)cc2c1Nc1ccc(F)c(Cl)c1 [cot-inhibitor-1]
inactive: 1 nM -0.74% | 8.33 nM 2.31% | 100 nM -0.11% | 833.33 nM -2.18% | 10000 nM -14%

COc1ccc(-c2ccc3cc(C(=O)O)ccc3c2)cc1C12CC3CC(CC(C3)C1)C2 [adapalene]
inactive: 1 nM -0.05% | 8.33 nM -0.29% | 100 nM 2.4% | 833.33 nM 2.31% | 10000 nM 3.12%

O=C(NCCCCCCNC(=O)ON=C1CCCCC1)ON=C1CCCCC1
inactive: 1 nM 2.1% | 8.33 nM 0.56% | 100 nM 1.93% | 833.33 nM 2.74% | 10000 nM 2.7%

Nc1cccc(CNC(=O)c2ccc(Oc3ccc(OCc4cccc(F)c4)cc3)nc2)c1
inactive: 1 nM -2.39% | 8.33 nM -0.37% | 100 nM 0.75% | 833.33 nM 0.65% | 10000 nM -2.15%

CCCCCC(=O)O[C@]1(C(C)=O)CC[C@H]2[C@@H]3CCC4=CC(=O)CC[C@]4(C)[C@H]3CC[C@@]21C [17-hydroxyprogesterone-caproate]
inactive: 1 nM -1.12% | 8.33 nM 1.14% | 100 nM 1.12% | 833.33 nM 1.58% | 10000 nM 5.84%

CCCCCCCCCC(=O)O[C@H]1CC[C@H]2[C@@H]3CCC4=CC(=O)CC[C@@H]4[C@H]3CC[C@]12C [Nandrolone decanoate]
inactive: 1 nM 0.16% | 8.33 nM 0.18% | 100 nM -0.72% | 833.33 nM 0.02% | 10000 nM -4.93%

Clc1ccc(C(OCCN2CCCCC2)c2ccccc2)cc1 (stereo not given) [cloperastine]
inactive: 1 nM -0.8% | 8.33 nM -0.73% | 100 nM 0.64% | 833.33 nM -3.95% | 10000 nM -8.21%

NC(=O)c1ccc(F)c2c1C[C@@H](N(C1CCC1)C1CCC1)CO2 [robalzotan]
inactive: 1 nM -1.71% | 8.33 nM 2.76% | 100 nM 1.8% | 833.33 nM 0.98% | 10000 nM 3.7%

CN[C@H]1CN(c2ccc3c(=O)c(C(=O)O)cn(-c4nccs4)c3n2)C[C@@H]1OC [voreloxin]
inactive: 1 nM 0.95% | 8.33 nM -1.14% | 100 nM 2.62% | 833.33 nM -0.72% | 10000 nM 0.56%

Cc1cc(O)c2c(=O)c3c(O)cc(O)c4c5c(O)cc(O)c6c(=O)c7c(O)cc(C)c8c1c2c(c34)c(c78)c65 [hypericin]
inactive: 1 nM 3.48% | 8.33 nM -1.72% | 100 nM -6.89% | 833.33 nM -0.08% | 10000 nM -4.81%

C[C@@H]1NC(=O)[C@@H]2CCCN2C(=O)[C@H](CC(N)=O)NC(=O)[C@@H]2CSSC[C@H](N)C(=O)N[C@H]3CSSC[C@H](NC1=O)C(=O)N[C@@H]([C@@H](C)O)C(=O)NCC(=O)N[C@H](C(=O)N[C@@H](Cc1ccc(O)cc1)C(=O)O)CSSC[C@H](NC(=O)[C@H](Cc1ccc(O)cc1)NC(=O)[C@H](CCC(=O)O)NC3=O)C(=O)N2 [linaclotide]
inactive: 1 nM -2.9% | 8.33 nM 0.88% | 100 nM 1.75% | 833.33 nM 1% | 10000 nM 3.24%

Reference: the supplement of paper PMC13380429
